36 compounds from PubChem BioAssay can be followed below.

Torsin-1A (Homo sapiens), sequence (O14656 whole entry, looked up): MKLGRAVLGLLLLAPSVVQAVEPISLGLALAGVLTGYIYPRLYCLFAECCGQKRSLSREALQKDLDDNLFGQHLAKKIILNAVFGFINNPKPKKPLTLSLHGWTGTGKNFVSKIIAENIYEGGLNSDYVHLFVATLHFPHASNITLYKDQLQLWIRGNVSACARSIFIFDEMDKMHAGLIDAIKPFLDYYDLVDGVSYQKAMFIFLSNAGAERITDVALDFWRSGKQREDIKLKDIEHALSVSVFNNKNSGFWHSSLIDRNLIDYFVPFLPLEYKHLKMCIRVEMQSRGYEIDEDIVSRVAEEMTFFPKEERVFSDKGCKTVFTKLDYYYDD

The first test concerns the target Torsin-1A (Homo sapiens) (UniProt O14656). The test is described as follows: TOR1A wild-type binding on microarray – cell lysate, small-molecule microarray, lysate, 635/667 nm, primary screen (AID 1149). To be noted: COS7 hTOR1A-WT lysate, 635 nm fluorescence, higher = more signal.
Consider `CO[C@@H]1COC(=O)[C@H](C)NC(=O)[C@@H](C)COC(=O)CCC[C@H]1C`, for which the composite z-score was determined as 0.738.
Same read-out and setting: for `CC(C)c1ccc(NN2C(C(O)c3ccc4c(c3)OCO4)C=CC3C(=O)N(c4ccccc4)C(=O)C32)cc1` (stereo not drawn) the value was -0.0945; for `CCOC(=O)[C@H](Cc1ccccc1)NC(=O)CCC1CC(OC(=O)NCc2ccc3c(c2)OCO3)CC2(CCCC(COC(=O)NCc3ccccc3)O2)O1` (stereo partly drawn), 0.0156; for `CC(C)(C)OC(=O)CC[C@]1(C(=O)NCc2ccccc2)N=C(c2ccc(OCCCO)cc2)O[C@H]1c1ccccc1`, 0.712.
The same measure, in the same setting: for `Cc1ccc(C2CC=C(C(=O)O)CN2S(=O)(=O)c2ccc(C)cc2)cc1` (stereo not drawn) the value was 0.427.
Still for that read-out and setting: with `CC[C@@H](c1ccccc1)n1c(=O)n2n(c1=O)[C@H]1[C@H](O)[C@@H]3O[C@@H]3C(=NOCC=C(C)CCC=C(C)C)[C@H]1CC2` the figure was 0.216; with `CC(CCC(=O)OC[C@H]1O[C@H](C#Cc2ccccc2)C=C[C@@H]1Oc1ccc(C)cc1)=NOC[C@@H](O)COCc1ccco1`, -6.37.

The target is the same in another test. The test is described as follows: torsin A mutant lysate binding on microarrays – cell lysate, small-molecule microarray, COS7 lysate, 635/667 nm fluorescence, primary screen (AID 1150).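 Further: score pools 667 nm emission and signal to noise measuring lysate protein binding.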 To be noted: COS7 hTOR1A mutant lysate, 635 nm fluorescence, higher = more signal.
For `COc1ccc([Si](C)(C)[C@@H]2[C@@H](CCO)O[C@]3(C(=O)N(Cc4ccc(NC(C)=O)cc4)c4ccccc43)[C@H]2C)cc1`, the composite z-score was determined as 1.21.
Same read-out and setting: with `CCCCC(=C=CC[C@H](O)c1ccccc1OCCO)C[C@H](O)COCc1ccccc1` the figure was 0.259; with `COC(=O)[C@H]1COC(c2ccc(OCCCO)cc2)=N1`, 1.4; with `CC(C)C[C@@H]1NC(=O)[C@H]2C[C@@H](C(=O)NCCCCCCN(C)C)[C@@H](c3cccc(OCCO)c3)N2C1=O`, 1.32.
As for `O=C1O[C@@H](c2ccccc2)[C@@H](c2ccccc2)N2[C@@H](c3ccccc3OCCO)[C@]3(C(=O)Nc4ccc(C#CCCO)cc43)[C@@H](C(=O)O)[C@H]12`, the composite z-score amounted to 0.925.
Same read-out and setting: for `CC(C)NC(=O)[C@@]1(C)c2ccccc2C(=O)N(Cc2cc(F)cc(C(F)(F)F)c2)[C@H]1c1ccc(CO)cc1` the value was 0.916; for `O=C1O[C@@H](c2ccccc2)[C@@H](c2ccccc2)N2[C@@H](c3ccc(OCCO)cc3)[C@]3(C(=O)Nc4ccccc43)[C@@H](C(=O)N3CCN(c4ncccn4)CC3)[C@H]12`, 0.94; for `CCc1cc2c(nc1CC)CCN(CCC(C)=NOC[C@@H](O)[C@H]1O[C@@H]3OC(C)(C)O[C@@H]3[C@H]1O)C2`, 0.101.
Same read-out and setting: with `C=CC[C@@H]1C=C[C@H](ON=C(C)CCN2CCc3nc(CC)c(CC)cc3C2)[C@@H](CO)O1` the figure was 1.12; with `CN(C)CCCNC(=O)[C@@H]1c2ccccc2C(=O)N(Cc2cc(F)cc(C(F)(F)F)c2)[C@H]1c1ccc(CO)cc1`, -0.348; with `O=C1[C@H]2[C@H]3[C@H](O)[C@H](O)CC(=NOC[C@@H](O)COCc4ccco4)[C@H]3CC[C@H]2C(=O)N1c1cccc(Oc2ccccc2)c1`, 0.948.
Compound `CS(=O)(=O)CCOC(=O)C1=CC(CCCO)=CC(c2cccs2)N(Cc2cccc(OC(F)(F)F)c2)C=C1C(=O)OCCS(C)(=O)=O` (stereo not drawn) registered a composite z-score of 0.88.
Still for that read-out and setting: for `CC(CCC(=O)OC[C@H]1O[C@H](C#Cc2ccccc2)C=C[C@@H]1Oc1ccc(C)cc1)=NO[C@@H](C)c1cn([C@H](CO)Cc2ccccc2)nn1` the value was -0.146; for `COc1ccc(O[C@H]2C=C[C@@H](c3ccccc3)O[C@@H]2COC(=O)CCC(C)=NO[C@@H](C)c2cc(-c3c(C)cc(C)cc3C)no2)cc1`, -1.04.
On the same count and under the same terms, for `CC(C)[C@@H](OCc1ccccc1)[C@H](C)C=NO[C@H](C)c1cn([C@H](CO)Cc2ccccc2)nn1` the value was 1.15; for `COc1cccc([C@H]2Oc3ccc(OC)cc3C(=NOC(C)CN3CCCc4nc(C)c(C)cc43)[C@@H]2O)c1` (stereo partly drawn), 0.27.
Still for that read-out and setting: with `O=C1C[C@@H](O)[C@@H](O)[C@@H]2[C@@H]3C(=O)N(C4CCCCC4)C(=O)[C@@H]3CC[C@H]12` the figure was 0.585; with `COc1ccc([Si](C)(C)[C@H]2[C@H](CC(=O)N3CCC[C@H]3CO)O[C@@]3(C(=O)N(Cc4cccc(N5C(=O)COc6ccccc65)c4)c4ccccc43)[C@@H]2C)cc1`, 0.889; with `CC(C)NC(=O)[C@@]1(c2ccc([N+](=O)[O-])cc2)CC(=O)N(CC23CC4CC(CC(C4)C2)C3)[C@@H]1c1ccc(CO)cc1I`, 0.369.
With `C=CCOC(=O)[C@H]1[C@@H]2C(=O)O[C@@H](c3ccccc3)[C@@H](c3ccccc3)N2[C@@H](c2ccc(OCCOC(=O)[C@H]3C[C@H]4C(=O)N5CCC[C@H]5C(=O)N4[C@H]3c3cccc(OCCO)c3)cc2)[C@]12C(=O)Nc1ccc(I)cc12`, the composite z-score was 2.23.
In turn, `CC(C)CN1CCc2nc(-c3ccccc3)c3c(c2CC1)CO[C@@H](C)C3` displayed a composite z-score of 0.954.
`CC(C)OC(=O)C=C1C[C@@H](c2ccc(C#N)cc2)O[C@@H](c2ccc(C#N)cc2)O1` displayed a composite z-score of 2.06.
On the same count and under the same terms, for `C=CC[C@@H]1C=C[C@H](ON=C[C@@H](OC)[C@H](C)C=CCC(=O)OC)[C@@H](CO)O1` the value was 0.352; for `CN1C(=O)C2C(C1=O)C1C=C(CCCO)C2C(c2ccc(CN3CCCC3)cc2)N1C` (stereo not drawn), -0.287.
The same measure, in the same setting: for `COCC(=C=CC[C@@H](O)c1ccccc1OCCO)CCO` the value was 0.518; for `COCCOC(=O)N1C(=O)[C@@]2(c3cc(C#CCNC(N)=O)ccc31)[C@H](c1ccc(O)cc1)N1[C@H](c3ccccc3)[C@H](c3ccccc3)OC(=O)[C@H]1[C@@H]2C(=O)N1CCCCCCC1`, 0.527; for `C=C(/C(=C/C[C@H](OC(=O)c1ccncc1)c1ccc(OCCO)cc1)c1cnc2ccccc2c1)C(C)C`, 0.551.
In turn, `Cc1cc2c(c(=O)o1)[C@H](O)[C@H]1O[C@H]1C2=O` yielded a composite z-score of 0.46.
Still for that read-out and setting: with `COC(=O)[C@@H]1CC[C@H](C)[C@@H](c2ccc(C)cc2)N1C(=O)c1ccc(C=NOC[C@@H](O)COCc2ccco2)cc1` the figure was -2.05; with `CO[C@@H]1COC(=O)[C@H](C)NC(=O)[C@@H](C)COC(=O)CCC[C@H]1C`, 0.462.
Still for that read-out and setting: with `CC(C)c1ccc(NN2C(C(O)c3ccc4c(c3)OCO4)C=CC3C(=O)N(c4ccccc4)C(=O)C32)cc1` (stereo not drawn) the figure was 1.04; with `CCOC(=O)[C@H](Cc1ccccc1)NC(=O)CCC1CC(OC(=O)NCc2ccc3c(c2)OCO3)CC2(CCCC(COC(=O)NCc3ccccc3)O2)O1` (stereo partly drawn), 0.28.
On the same count and under the same terms, with `CC(C)(C)OC(=O)CC[C@]1(C(=O)NCc2ccccc2)N=C(c2ccc(OCCCO)cc2)O[C@H]1c1ccccc1` the figure was 1.11; with `Cc1ccc(C2CC=C(C(=O)O)CN2S(=O)(=O)c2ccc(C)cc2)cc1` (stereo not drawn), 0.426; with `CC[C@@H](c1ccccc1)n1c(=O)n2n(c1=O)[C@H]1[C@H](O)[C@@H]3O[C@@H]3C(=NOCC=C(C)CCC=C(C)C)[C@H]1CC2`, 0.366.
Regarding `CC(CCC(=O)OC[C@H]1O[C@H](C#Cc2ccccc2)C=C[C@@H]1Oc1ccc(C)cc1)=NOC[C@@H](O)COCc1ccco1`, the composite z-score was -5.2.
